In the library only some 1.6% were active in any assay of this set; here they are far more common.
RN4220 kill – growth inhibition of S. aureus RN4220, primary screen, OD600; 16 h; inhibition, % (test concentration not listed); 330,000 tested, 0.33% active; in the data active means inhibition above about 85%
Sa ugtP lethal – growth inhibition of ugtP-null S. aureus, primary screen, RN4220 ugtP deletion, OD600; 16 h; growth inhibition, % (no concentration beside the values); 330,000 tested, 0.54% active; AID 1259309, 2017; in the data active means growth inhibition above about 68%
PfHsp40 rescue – rescue of yeast from PfHsp40 toxicity, primary screen, S. cerevisiae, ATP luminescence | S. cerevisiae expressing PfHsp40, growth rescue | growth rescue, % at 12.5 µM | 340,000 tested, 0.68% active | AID 504582, 2011; in the data active means growth rescue above about 28%, passing the limit was not always enough; inconclusive means no clear call, values can overlap the other calls;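 further: yeast W303a lacking pdr1 and pdr3 grown in galactose medium; growth measured after three days at 30 °C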
BJeLR lethal – MLPCN primary cell-based screen for lethality selective to Ras in HRASV12 cells; inhibition, % (no concentration beside the values); 300,000 tested, 0.17% active; BJeLR (HRASV12) viability, CellTiter-Glo ATP luminescence, 48 h; AID 1554, 2009; in the data active means inhibition above about 50%; inconclusive means no clear call, values can overlap the other calls
CCHF vOTU inh-1 – CCHFV vOTU protease inhibitors, primary screen, biochemical, Pep-AMC substrate, fluorescence; Crimean-Congo hemorrhagic fever virus L polyprotein viral ovarian tumor (vOTU) protease …; inhibition, % at 11.5 µM; 370,000 tested, 0.55% active; AID 651958, 2012
CCHF vOTU inh-2 – CCHFV vOTU protease inhibitors, confirmation, biochemical, Pep-AMC substrate, fluorescence; AID 686976, 2013; Recombinant CCHFV vOTU; 1,900 tested, 17% active; inhibition, % at 11.5 µM; shares compounds with CCHF vOTU inh-1
Hits are given with their value; 0 = inactive; ? = inconclusive; - = no result shown; ! = repeats disagree. Unless noted, no stated cut-off is given here; in the data, active means inhibition above about 30%; inactive means the rest.

SMILES | RN4220 kill | Sa ugtP lethal | PfHsp40 rescue | BJeLR lethal | CCHF vOTU inh-1 | CCHF vOTU inh-2
CCCCCCCCN1C(=O)[C@H](CC(=O)N2CCN(C(=O)C3CC3)CC2)C[C@@]2(C(=O)OC)CC(C)(C)CC=C12 | - | - | - | - | 31 | 0
CCCc1ccc(-c2ccc(-c3noc(-c4ccncc4)n3)cc2)nc1 | 0 | 0 | 0 | 0 | 0 | -
Cc1cc(C)c(C=NNC(=O)c2nnn(-c3nonc3N)c2CN2CCC(C)CC2)c(C)c1 | 0 | 0 | - | - | - | -
CCOc1cc(N2CCOCC2)c(OCC)cc1NC(=O)COC(=O)c1cc(C)cc(C)c1 | 0 | 0 | 0 | 0 | 0 | -
CCOC(=O)c1cnc(Nc2ccccc2)nc1C(F)(F)F | 0 | 0 | 0 | 0 | 34 | 0
CCCC[n+]1ccn(C2=C([O-])c3ccccc3C(=O)/C2=N\S(=O)(=O)c2ccccc2)c1 | 0 | 0 | 0 | 0 | 58 | 54
Cc1cc(N2C(=O)C(O)=C(C(=O)c3cc4ccccc4o3)C2c2cccc(Br)c2)no1 (stereo not drawn) | 100 | 100 | 0 | 0 | 32 | 0
COc1ccccc1/C=C/C=NN1CCN(Cc2cccc3ccccc23)CC1 | 0 | 0 | - | - | - | -
N#C/C(=N\Nc1cccc(Cl)c1)C(=O)c1ccccc1 | - | - | 0 | 0 | 35 | 0
COc1ccc(C(C)=N/N=C2/NC(=O)CC(C(=O)O)S2)cc1 (stereo not drawn) | 0 | 0 | - | - | - | -
O=C(NN=Cc1ccc2c(c1)OCO2)/C(=C/c1ccc2c(c1)OCO2)NC(=O)c1ccccc1 | 0 | 0 | - | - | - | -
O=[N+]([O-])c1cc2ccccc2c(O)c1O | - | - | - | - | 83 | 0
CCCCC1CNCCN1CC1(c2ccccc2)CC1 (stereo not drawn) | 0 | 0 | - | - | - | -
O=C(NCc1ccc(Cl)c(Cl)c1)c1cc(C2CCCCN2C(=O)C2CCCCC2)on1 (stereo not drawn) | - | - | - | - | 31 | 0
O=C(O)C1=CCC(c2ccc(Cl)c(Cl)c2)N(S(=O)(=O)c2ccc(F)cc2)C1c1cccc(F)c1 (stereo not drawn) | - | - | - | - | 37 | 0
O=C(O)CSc1cc(C(=O)c2cc(F)ccc2O)cn2c(=O)c3c(-c4ccccc4)csc3nc12 | 0 | 0 | 0 | 0 | 33 | 0
O=[N+]([O-])c1cc(-c2ccccc2)cc([N+](=O)[O-])c1O | 0 | 0 | ? | - | 0 | -
COc1ccccc1C=NNC(=O)C(=O)NCc1cccnc1 | 0 | 0 | - | - | - | -
Cc1ccc(C(=O)N2CCCC(Nc3ccc(F)cc3)C2)cc1C (stereo not drawn) | 0 | 0 | 0 | 0 | 30 | 0
Cc1cc2c(=Cc3ccc(N(C)C)cc3)c3ccccc3n2[n+]1C | - | - | 180 | - | 34 | 0
Cc1cccc(C(O)c2ncc(-c3cccc(C(F)(F)F)c3)[nH]2)c1C (stereo not drawn) | - | - | - | - | 44 | 0
C[C@@H]1CCCCO[C@H](CN(C)C(=O)Nc2ccc(C(F)(F)F)cc2)[C@@H](C)CN([C@H](C)CO)C(=O)c2cc(NC(=O)c3ccncc3)ccc2O1 | - | - | - | - | 32 | 0
Cc1c(N)c(C)c([N+](=O)[O-])c(C)c1[N+](=O)[O-] | 0 | 0 | 0 | 0 | 0 | -
COc1cccc(-c2sc3ccc(OC)cc3c2-c2cc(F)cc(OC)c2)c1 | - | - | 0 | - | 0 | -
O=C(COC(=O)c1ccc([N+](=O)[O-])o1)NCc1ccccc1 | 0 | 0 | 0 | - | 0 | -
SMILES | RN4220 kill | Sa ugtP lethal | PfHsp40 rescue | BJeLR lethal | CCHF vOTU inh-1 | CCHF vOTU inh-2
CN1CC2C3C(=O)N(C)C(=O)C3[C@](Cc3ccccc3)(C1=O)N2C(=O)c1ccc(F)cc1 (stereo partly drawn) | 0 | 0 | - | - | - | -
CC(/C=C/c1ccccc1)=NNC(=O)c1cccc(Br)c1 | 0 | 0 | - | - | - | -
Cc1ccc(C)c(/C(O)=C2\C(=O)C(=O)N(CCCN3CCOCC3)C2c2cccnc2)c1 (stereo not drawn) | 0 | 0 | 0 | 0 | 46 | 0
CC(C)[n+]1ccn(C2=C([O-])c3ccccc3C(=O)/C2=N\S(=O)(=O)c2ccccc2)c1 | 0 | 0 | 0 | 0 | 33 | 31
COc1ccc(-c2cc(=O)oc3c(O)c(O)ccc23)cc1 | 0 | 0 | 0 | 0 | 0 | -
O=C(Cn1ncc2c3ccccc3n(Cc3ccc(F)cc3)c2c1=O)N1CCN(c2ncccn2)CC1 | 0 | 0 | 0 | 0 | 34 | 0
Cc1ccccc1NC(=O)CSC(N)=O | 0 | 0 | 0 | 0 | 0 | -
CCOC(=O)N=Nc1c2ccccc2c2nc3no[nH]c3nc12 | 100 | 100 | 116 | 54 | 59 | 86
O=C(Nc1nc(-c2ccncc2)cs1)c1ccc(S(=O)(=O)N2CCOCC2)cc1 | 0 | 0 | 0 | 0 | 39 | 0
COc1c(Br)cc(Br)cc1C=NNC(=O)c1cccnc1 | 0 | 0 | - | - | - | -
NC(=O)C1CCCNc2c(I)cc([N+](=O)[O-])cc2C(=O)NC(Cc2ccccc2)C(=O)NC(Cc2cnc[nH]2)C(=O)N1 (stereo not drawn) | 0 | 0 | - | - | - | -
Cc1ccc(S(=O)(=O)N2[C@@H](c3ccccc3)C(C(=O)O)=CC[C@H]2c2ccc(C(C)C)cc2)cc1 | - | - | 133 | - | 30 | 0
O=C(O)CC(NC(=O)C1c2ccccc2Oc2ccccc21)c1ccc(OC2CCCC2)cc1 (stereo not drawn) | 0 | 0 | 0 | 0 | 33 | 0
CCc1ccc([C@@H]2CC=C(C(=O)O)[C@H](c3ccc(C)cc3)N2S(=O)(=O)c2ccc(C)cc2)cc1 | 0 | 0 | 0 | - | 32 | 0
Nc1nnc(CC(=O)NN=Cc2cccc([N+](=O)[O-])c2)s1 | 0 | 0 | - | - | - | -
CCCCCCCCN1C(=O)[C@H](CC(=O)N2CCN(C(=O)OCC)CC2)C[C@@]2(C(=O)OC)CC(C)(C)CC=C12 | - | - | - | - | 32 | 0
Cc1ccc([C@H]2C(C(=O)O)=CC[C@@H](c3ccc(C(C)C)cc3)N2S(=O)(=O)c2ccc(C)cc2)cc1 | 0 | 0 | 0 | - | 38 | 0
CC(=O)Oc1ccc(C(C)=NN2CCN(Cc3ccc(C)cc3)CC2)cc1 | 0 | 0 | - | - | - | -
COc1ccc(S(N)(=O)=O)cc1C(=O)OCC(=O)N1CCCC(C)C1 (stereo not drawn) | 0 | 0 | 0 | - | 30 | 0
Cc1ccc(S(=O)(=O)Nc2ccc3ccccc3c2[N+](=O)[O-])cc1 | 0 | 0 | 408 | - | 35 | 0
COc1ccc(C(=O)Oc2ccc(F)cc2C(=O)/C=C/c2ccc(OC)c(OC)c2)cc1 | 0 | 0 | 0 | 0 | 0 | -
CC1(Cc2cccc(C(F)(F)F)c2)C(=O)Nc2ccc(-c3ccc(F)c(Cl)c3)cc21 (stereo not drawn) | - | - | - | - | 32 | 0
CC(NS(=O)(=O)c1c(N)n(C)c(=O)n(C)c1=O)c1ccccc1 (stereo not drawn) | 0 | 0 | 0 | 0 | 30 | 0
COc1cc(NN=C(C)c2ccc(O)c(C)c2)nc(-c2ccccc2)n1 | 0 | 0 | - | - | - | -
CCc1ccc(OCC(=O)c2c(O)c3ccccc3oc2=O)cc1 | 0 | 0 | 0 | 0 | 0 | -
CCC(=O)NC(c1cccs1)c1cc([N+](=O)[O-])c2cccnc2c1OC (stereo not drawn) | - | - | - | - | 124 | 0

Source: PubChem BioAssay (several laboratories)
